Assay results reported in PubChem BioAssay AID488969 (Vanderbilt High Throughput Screening Facility, 2010).
In all, about 110,000 compounds were measured (“z-score”: median about -0.1, highest 2% from about 2 on). For the sample, the highest values were picked, then their nearest neighbours and some compounds at random. Activity calls are given as the source filed them.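 The calls were made as follows: active = z-score in the third read window above 3 or below -3; inactive = the rest.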

What follows are compounds tested against Metabotropic glutamate receptor 8 (Rattus norvegicus) (UniProt P70579) (assay: mGluR8 Gi/Go-coupled signaling modulation – cell-based, rat, thallium flux, HTS, primary screen (AID 488969)). Details: HEK293 rat mGluR8, GIRK (G protein-gated inwardly rectifying potassium channel) thallium flux, FluoZin2; at 10 µM; stronger effect = higher value; submaximal glutamate (EC20) added with thallium.
Chain of Metabotropic glutamate receptor 8 (Rattus norvegicus) (P70579 whole entry, looked up): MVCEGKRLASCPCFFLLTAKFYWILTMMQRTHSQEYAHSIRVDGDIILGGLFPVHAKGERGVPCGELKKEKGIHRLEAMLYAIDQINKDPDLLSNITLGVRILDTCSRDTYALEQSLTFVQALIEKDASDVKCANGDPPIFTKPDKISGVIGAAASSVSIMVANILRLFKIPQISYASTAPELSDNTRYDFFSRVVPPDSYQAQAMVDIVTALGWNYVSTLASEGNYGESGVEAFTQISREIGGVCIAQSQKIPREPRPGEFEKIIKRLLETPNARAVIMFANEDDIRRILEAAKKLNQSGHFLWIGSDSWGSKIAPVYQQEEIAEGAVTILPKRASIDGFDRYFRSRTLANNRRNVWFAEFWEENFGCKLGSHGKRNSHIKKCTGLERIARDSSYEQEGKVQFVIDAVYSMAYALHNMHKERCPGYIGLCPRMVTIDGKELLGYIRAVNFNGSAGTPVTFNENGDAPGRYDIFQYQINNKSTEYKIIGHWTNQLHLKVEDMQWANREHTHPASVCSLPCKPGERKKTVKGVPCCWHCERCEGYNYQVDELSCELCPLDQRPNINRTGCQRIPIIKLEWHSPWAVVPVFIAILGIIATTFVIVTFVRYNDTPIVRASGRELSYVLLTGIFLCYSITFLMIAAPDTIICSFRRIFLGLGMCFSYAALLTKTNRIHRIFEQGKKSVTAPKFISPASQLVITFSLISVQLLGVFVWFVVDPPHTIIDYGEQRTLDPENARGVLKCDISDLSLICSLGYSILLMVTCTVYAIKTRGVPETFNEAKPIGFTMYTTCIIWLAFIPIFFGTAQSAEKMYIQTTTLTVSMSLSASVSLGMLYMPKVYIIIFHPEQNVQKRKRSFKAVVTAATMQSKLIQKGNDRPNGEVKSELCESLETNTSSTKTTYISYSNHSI

For `Cc1ccc(O)c(C(=O)c2cnc3c(c2)COc2ccccc2-3)c1`, which z-score is on record?
The z-score was -0.0344.

How did the z-score turn out when `COCCSc1nnc(-c2cccc(C#N)c2)n1C` was run?
Its z-score is 2.31.

`O=C(/C=C/c1c(Cl)cccc1Cl)N1CCN(c2ncccn2)CC1` was tested. Which z-score did it give?
Its z-score is -0.303.

Which z-score does the source give for `CCc1ccc(NC(=O)COn2nnc3ccc(S(=O)(=O)N(C)C)cc32)cc1` here?
Its z-score is -0.27.

`CCNC(=O)CC1SC(=Nc2cccc(Cl)c2C)N(C)C1=O` (stereo unspecified) was tested. Which z-score did it give?
Its z-score is 0.271.

`Cc1c(C(=O)N/N=C/C(C)C)[nH]c2c([N+](=O)[O-])cccc12` was tested. Which z-score did it give?
Its z-score is -0.722.

With `CCCCC1=C([O-])C2N=CC=CC2=[N+](c2ccccn2)C1=O` (stereo unspecified) as the compound, how does the z-score read?
The z-score was -0.104.

Which z-score does the source give for `Cc1cc(C)n2nc(C(=O)OCC(=O)Nc3ccc4c(c3)OC(F)(F)O4)nc2n1` here?
The z-score was -0.0308.

With `COC(=O)c1sc(NC(=O)COc2cccc(C)c2)nc1C` as the compound, how does the z-score read?
Its z-score is -0.0129.

How did the z-score turn out when `COc1cccc(Nc2ncnc3ccccc23)c1` was run?
The z-score was -0.25.

How did the z-score turn out when `COc1ccccc1-n1nnnc1SCC(=O)NC1CCCC1` was run?
Its z-score is -0.293.

Which z-score does the source give for `O=C(NNC(=S)Nc1ccc(F)cc1)c1ccccc1OC(F)F` here?
The z-score was -0.00644.

Which z-score does the source give for `CC(C)(C)C1CCc2c(sc(NC(=O)c3ccco3)c2C(N)=O)C1` (stereo unspecified) here?
Its z-score is 0.458.

With `CCOc1cc2[nH]c(=O)n(CCCCC(=O)N3CCCCCC3)c(=O)c2cc1OCC` as the compound, how does the z-score read?
Its z-score is 2.21.

How did the z-score turn out when `O=C(CSC1=Nc2ccccc2C2=NC(c3ccccc3)C(=O)N12)NC1CCCCC1` (stereo unspecified) was run?
Its z-score is -0.816.

How did the z-score turn out when `COc1cc(C2Nn3c(nnc3-c3ccccc3OC)S2)ccc1O` (stereo unspecified) was run?
The z-score was -0.0272.

How did the z-score turn out when `N#C/C(=C/c1ccc(OCc2ccccc2)cc1)C(=O)NC1CCCCC1` was run?
Its z-score is 0.0182.

How did the z-score turn out when `CCOC(=O)C1=C(C)NC(=O)NC1c1cccc(O)c1` (stereo unspecified) was run?
The z-score was -0.126.

Which z-score does the source give for `Cc1cc(C)nc(SCC(=O)Nc2nc(-c3ccccc3)c(-c3ccccc3)o2)n1` here?
Its z-score is -0.522.

Which z-score does the source give for `COc1ccc(C2c3c(ncn(Cc4ccco4)c3=N)Oc3ccc4ccccc4c32)cc1` (stereo unspecified) here?
Its z-score is -0.169.

How did the z-score turn out when `Cc1cccc(NC(=O)NC(=S)NC(=O)c2ccccc2)c1` was run?
Its z-score is 2.86.

With `O=S(=O)(Nc1ccc(N2CCOCC2)cc1)c1ccc(Cl)s1` as the compound, how does the z-score read?
The z-score was -0.104.

With `C/C(=N\NC(=S)NCCc1ccccc1)c1cccs1` as the compound, how does the z-score read?
The z-score was 3.65 (active).

For `CCOC(=O)c1nc2cc3n(c(CC(C)C)c-2c1C)CC(C)=C3C`, which z-score is on record?
The z-score was 0.604.

With `CC(C)NC(=O)/C(=C/c1ccco1)c1ccccc1` as the compound, how does the z-score read?
Its z-score is 2.43.

`Cc1ccnc(NC(=S)NC(=O)/C=C/c2ccccc2)c1` was tested. Which z-score did it give?
Its z-score is -0.0726.

How did the z-score turn out when `Cc1ccc(S(=O)(=O)c2c(C)cc(C)nc2Cl)c(C)c1` was run?
Its z-score is 4.41 (active).

`O=C(CO/N=C/c1ccccc1O)N1CCc2ccccc21` was tested. Which z-score did it give?
Its z-score is -0.0476.

With `CC(C)c1nc2cc3ccccc3cc2[nH]1` as the compound, how does the z-score read?
The z-score was 0.396.

`CCOC(=O)N1CCN(CC(=O)N2c3ccccc3CC2C)CC1` (stereo unspecified) was tested. Which z-score did it give?
The z-score was -0.746.

`O=C1CC(c2ccccc2)CC(O)=C1C=NCc1ccccc1` (stereo unspecified) was tested. Which z-score did it give?
Its z-score is -0.229.

Which z-score does the source give for `CCc1ccc(NC(=O)CSc2nc3ccccc3c(=O)n2CCCC(=O)N2CCCC2)cc1` here?
The z-score was -0.305.

With `CCc1nnc(NC(=O)CSc2nc(-c3ccccc3)cc(-c3ccc(OC)cc3)c2C#N)s1` as the compound, how does the z-score read?
The z-score was -0.249.

`Cc1ccc(S(=O)(=O)NC(CC(=O)N2CCc3ccccc32)c2ccco2)cc1` (stereo unspecified) was tested. Which z-score did it give?
Its z-score is -0.465.

`Cn1c(=O)[nH]c(=O)c2c1nc(NCCCn1ccnc1)n2Cc1ccc(F)cc1` was tested. Which z-score did it give?
Its z-score is 0.613.

With `CCOCC(=O)Nc1nc2c(s1)C(=O)CC(C)(C)C2` as the compound, how does the z-score read?
The z-score was -0.264.

`CCCCc1nc(NCc2ccccc2)c(C#N)c2c1COC(C)(C)C2` was tested. Which z-score did it give?
The z-score was 0.531.

For `CCOC(=O)N1CCC(N2C(=O)c3ccccc3C2Nc2ccccc2C)CC1` (stereo unspecified), which z-score is on record?
The z-score was 2.74.

`Cc1nnc(NC(=O)c2ccc(S(=O)(=O)N3CCCCCC3)cc2)o1` was tested. Which z-score did it give?
Its z-score is -0.304.

For `O=C(CSc1nnc(CN2CCOCC2)n1-c1ccc(Cl)cc1)Nc1cc(Cl)ccc1O`, which z-score is on record?
Its z-score is -0.794.

For `N#Cc1c(NC(=S)NC(=O)c2ccccc2)sc2c1CCCC2`, which z-score is on record?
Its z-score is 0.0146.

`O=C(CCCn1c(SCC(=O)NC2CCCCC2)nc2ccccc2c1=O)NCC1CCCO1` (stereo unspecified) was tested. Which z-score did it give?
Its z-score is -0.0674.

For `Cc1cc(-c2n[nH]c(=S)n2/N=C/c2cccc([N+](=O)[O-])c2)n[nH]1`, which z-score is on record?
Its z-score is -0.221.

For `O=C(Cn1c(=O)oc2cc(S(=O)(=O)N3CCCCCC3)ccc21)NC1CCCCCCC1`, which z-score is on record?
The z-score was -0.034.

Which z-score does the source give for `COc1ccc(-n2nnc3c(SCC(=O)Nc4ccc5c(c4)OCCO5)ncnc32)cc1` here?
The z-score was 0.658.

`COc1ccc(C(=O)NC(=S)Nc2ccc3c(c2)Cc2ccccc2-3)cc1` was tested. Which z-score did it give?
Its z-score is 0.991.

`CSc1nc(-c2ccccc2)nc(SC)c1C(C)=O` was tested. Which z-score did it give?
The z-score was -0.493.

Which z-score does the source give for `CCCSc1nnc(-c2cnn(-c3ccccc3)c2-n2cccc2)n1C` here?
Its z-score is -0.0552.

`CCc1cccc(CC)c1NC(=O)CSc1nnc(C(C)C)n1CC` was tested. Which z-score did it give?
Its z-score is 0.342.

For `COc1ccccc1Nc1ccc(Nc2ccccc2OC)nn1`, which z-score is on record?
The z-score was 2.82.

Which z-score does the source give for `Cc1nn(C)c(C)c1CN(C)C(=O)c1nn2c(c1Br)NC(c1cccs1)CC2C(F)(F)F` (stereo unspecified) here?
Its z-score is 2.24.

How did the z-score turn out when `CC(=O)c1cccc(NC(=S)NC(=O)c2cccc(Cl)c2)c1` was run?
Its z-score is 8.71 (active).

With `COc1cc(NC(=O)CN(C)S(=O)(=O)c2ccc3c(c2)CCC(=O)N3)cc(OC)c1` as the compound, how does the z-score read?
Its z-score is -0.176.

With `Clc1ccc2c(N3CCCC3)ccnc2c1` as the compound, how does the z-score read?
Its z-score is 2.36.

How did the z-score turn out when `O=C(NCC1CCCO1)C(c1cccs1)N(Cc1cccs1)C(=O)Cn1nnc(-c2cccs2)n1` (stereo unspecified) was run?
Its z-score is -0.109.

For `CCC(CC)c1nnc(NC(=O)Oc2ccccc2)s1`, which z-score is on record?
The z-score was -0.366.

For `Cc1c(C#N)c2ncn(CC#N)c(=O)c2n1-c1ccccc1`, which z-score is on record?
Its z-score is 3.28 (active).

With `COc1ccc(N(CC(=O)Nc2ccccc2SC)S(C)(=O)=O)cc1OC` as the compound, how does the z-score read?
Its z-score is 0.573.

`O=C(O)CCC(=O)NNC(=O)c1cccc(Br)c1` was tested. Which z-score did it give?
The z-score was -0.13.

How did the z-score turn out when `CCOc1ccc(NC(=O)c2cc3cc4ccc(OC)cc4nc3o2)cc1` was run?
Its z-score is 0.334.

With `COc1ccc2nc(/N=C/c3c(C)[nH]n(-c4ccc(C)cc4C)c3=O)sc2c1` as the compound, how does the z-score read?
Its z-score is 15.7 (active).

With `CCOC(=O)c1c(C)nc2sc3c(=O)n(-c4ccc(C(C)=O)cc4)cnc3c2c1-c1ccc(Cl)cc1` as the compound, how does the z-score read?
Its z-score is -0.533.

How did the z-score turn out when `COc1ccc(C(C)N2CC34C=CC(O3)C(C(=O)O)C4C2=O)cc1` (stereo unspecified) was run?
The z-score was 0.302.

Which z-score does the source give for `Cc1cc(Nc2ccc(Cl)cc2)nc(NCc2ccccc2)n1` here?
Its z-score is -0.173.

`CN(C)C=NC(=O)c1ccc([N+](=O)[O-])c(CS(=O)(=O)c2ccc(Cl)cc2)c1` was tested. Which z-score did it give?
The z-score was -0.0395.

`COc1ccc(NC(=O)c2cccnc2Sc2ccccc2)c(OC)c1` was tested. Which z-score did it give?
The z-score was -0.415.

How did the z-score turn out when `CCNCCOC(c1ccccc1)c1ccccc1` was run?
The z-score was 0.455.

For `Fc1cccc(-n2c(-c3ccco3)nc3nc4ccccc4nc32)c1`, which z-score is on record?
The z-score was 3.05 (active).

For `C=C(C)CNC(=S)Nc1nc2c(cc1C(=O)OCC)CCCC2`, which z-score is on record?
The z-score was 3.56 (active).

Which z-score does the source give for `CCOc1ccc(/C=C(\C#N)C(=O)Nc2cccnc2)cc1` here?
The z-score was -0.416.

How did the z-score turn out when `COC(=O)c1cc(OC)c(OC)cc1NC(=S)Nc1cccc(Cl)c1` was run?
Its z-score is 0.731.
